# The supplement of paper PMC4022240
# ± gives the standard deviation.
# T1: HaloTag-ATRX ADD domain (163-292)
# T1 chain: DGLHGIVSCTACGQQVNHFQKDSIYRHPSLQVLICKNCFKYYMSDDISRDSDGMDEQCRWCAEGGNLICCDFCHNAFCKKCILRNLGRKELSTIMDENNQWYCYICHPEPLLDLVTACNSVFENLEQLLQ
# What was measured:
# Experiment in all cases: peptide microarray binding signal (635 nm), min-max normalized on array (fraction of array maximum); higher = stronger binding
# [1] = molecular target: T1, HaloTag-ATRX ADD domain (163-292)
# Summary of the method: (§1)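 Binding signal is the mean intensity of triplicate spots, min-max scaled within each library. Histone 13-mer peptide–cellulose conjugates were spotted in triplicate on nitrocellulose with a Cy3 tracer and blocked overnight at 4°C. Probing lasted 1 h at 4°C, either with biotin-labelled HaloTag reader fusions (10 nM to 1 μM) and streptavidin-Alexa Fluor 647 or with rabbit histone antibodies (1:10,000 to 1:2,000) and anti-rabbit Alexa 647. An Axon GenePix 4000B read signal at 635 nm and misprints at 532 nm.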
# [2] = molecular target: HaloTag-ING2 PHD (mouse Ing2 200-280)
# Summary of the method: as §1
# [3] = molecular target: anti-H3K4me3 antibody ab8580
# Summary of the method: as §1
# [4] = molecular target: anti-H3K9me3 antibody ab8898
# Summary of the method: as §1
# [5] = peptide region: H3 112-124, peptide modifications: H3K122me2, binder concentration: 1:2,000 dilution
# [6] = peptide region: H3 112-124, peptide modifications: H3K122me2, binder concentration: 1:10,000 dilution
# [7] = peptide region: H3 112-124, peptide modifications: H3R116me2s, binder concentration: 1:2,000 dilution
# [8] = peptide region: H3 112-124, peptide modifications: H3R116me2s, binder concentration: 1:10,000 dilution
# [9] = peptide region: H4 1-13, peptide modifications: H4K8ac, binder concentration: 1:2,000 dilution
# [10] = peptide region: H4 1-13, peptide modifications: H4K8ac, binder concentration: 1:10,000 dilution
# [11] = peptide region: H4 1-13, peptide modifications: H4R3me1, binder concentration: 1:2,000 dilution
# [12] = peptide region: H4 1-13, peptide modifications: H4R3me1, binder concentration: 1:10,000 dilution
# [13] = peptide region: H3 112-124, peptide modifications: H3K122ac, binder concentration: 1:2,000 dilution
# [14] = peptide region: H3 112-124, peptide modifications: H3K122ac, binder concentration: 1:10,000 dilution
# [15] = peptide region: H3 112-124, peptide modifications: H3K122me1, binder concentration: 1:2,000 dilution
# [16] = peptide region: H3 112-124, peptide modifications: H3K122me1, binder concentration: 1:10,000 dilution
# [17] = peptide region: H4 1-13, binder concentration: 1:2,000 dilution
# [18] = peptide region: H4 1-13, binder concentration: 1:10,000 dilution
# [19] = peptide region: H4 1-13, peptide modifications: H4K5ac H4K8ac, binder concentration: 1:2,000 dilution
# [20] = peptide region: H4 1-13, peptide modifications: H4K5ac H4K8ac, binder concentration: 1:10,000 dilution
# [21] = peptide region: H4 1-13, peptide modifications: H4K5ac H4K12ac, binder concentration: 1:2,000 dilution
# [22] = peptide region: H4 1-13, peptide modifications: H4K5ac H4K12ac, binder concentration: 1:10,000 dilution
# [23] = peptide region: H4 1-13, peptide modifications: H4R3me2a, binder concentration: 1:2,000 dilution
# [24] = peptide region: H4 1-13, peptide modifications: H4R3me2a, binder concentration: 1:10,000 dilution
binder,measurement,setting,value
IHAKRVTIMPKDI [H3 112-124 I H A K R V T I M P Kme2 D I],peptide microarray binding signal,"[1]; peptide region: H3 112-124, peptide modifications: H3K122me2, binder concentration: 50 nM",0.0047 ± 8.8e-05
same,peptide microarray binding signal,"[1]; peptide region: H3 112-124, peptide modifications: H3K122me2, binder concentration: 500 nM",0.0148 ± 0.00039
same,peptide microarray binding signal,"[2]; peptide region: H3 112-124, peptide modifications: H3K122me2, binder concentration: 10 nM",0.00567 ± 0.00021
same,peptide microarray binding signal,"[2]; peptide region: H3 112-124, peptide modifications: H3K122me2, binder concentration: 100 nM",0.0168 ± 0.0034
same,peptide microarray binding signal,[3]; [5],0.000906 ± 6e-05
same,peptide microarray binding signal,[3]; [6],0.000799 ± 8.3e-06
same,peptide microarray binding signal,[4]; [5],0.00287 ± 0.00058
same,peptide microarray binding signal,[4]; [6],0.00121 ± 2.4e-05
IHAKRVTIMPKDI [H3 112-124 I H A K Rme2s V T I M P K D I],peptide microarray binding signal,"[1]; peptide region: H3 112-124, peptide modifications: H3R116me2s, binder concentration: 50 nM",0.00574 ± 0.00016
same,peptide microarray binding signal,"[1]; peptide region: H3 112-124, peptide modifications: H3R116me2s, binder concentration: 500 nM",0.0129 ± 0.00072
same,peptide microarray binding signal,"[2]; peptide region: H3 112-124, peptide modifications: H3R116me2s, binder concentration: 10 nM",0.00645 ± 0.00026
same,peptide microarray binding signal,"[2]; peptide region: H3 112-124, peptide modifications: H3R116me2s, binder concentration: 100 nM",0.014 ± 0.00075
same,peptide microarray binding signal,[3]; [7],0.00215 ± 0.00015
same,peptide microarray binding signal,[3]; [8],0.00285 ± 0.00021
same,peptide microarray binding signal,[4]; [7],0.00341 ± 0.00018
same,peptide microarray binding signal,[4]; [8],0.002306 ± 2.1e-05
SGRGKGGKGLGKG [H4 1-13 S G R G K G G Kac G L G K G],peptide microarray binding signal,"[1]; peptide region: H4 1-13, peptide modifications: H4K8ac, binder concentration: 50 nM",0.00248 ± 2.9e-05
same,peptide microarray binding signal,"[1]; peptide region: H4 1-13, peptide modifications: H4K8ac, binder concentration: 500 nM",0.00481 ± 8.5e-05
same,peptide microarray binding signal,"[2]; peptide region: H4 1-13, peptide modifications: H4K8ac, binder concentration: 10 nM",0.002626 ± 1.5e-05
same,peptide microarray binding signal,"[2]; peptide region: H4 1-13, peptide modifications: H4K8ac, binder concentration: 100 nM",0.00546 ± 0.00011
same,peptide microarray binding signal,[3]; [9],0.000434 ± 1.2e-05
same,peptide microarray binding signal,[3]; [10],0.000628 ± 6.7e-06
same,peptide microarray binding signal,[4]; [9],9.06e-05 ± 3.5e-06
same,peptide microarray binding signal,[4]; [10],0.000346 ± 3.8e-06
SGRGKGGKGLGKG [H4 1-13 S G Rme G K G G K G L G K G],peptide microarray binding signal,"[1]; peptide region: H4 1-13, peptide modifications: H4R3me1, binder concentration: 50 nM",0.00483 ± 0.00013
same,peptide microarray binding signal,"[1]; peptide region: H4 1-13, peptide modifications: H4R3me1, binder concentration: 500 nM",0.00838 ± 0.0007
same,peptide microarray binding signal,"[2]; peptide region: H4 1-13, peptide modifications: H4R3me1, binder concentration: 10 nM",0.00477 ± 0.00017
same,peptide microarray binding signal,"[2]; peptide region: H4 1-13, peptide modifications: H4R3me1, binder concentration: 100 nM",0.0127 ± 0.0019
same,peptide microarray binding signal,[3]; [11],0.00125 ± 0.00022
same,peptide microarray binding signal,[3]; [12],0.0012 ± 1.2e-05
same,peptide microarray binding signal,[4]; [11],0.000544 ± 6.8e-05
same,peptide microarray binding signal,[4]; [12],0.00115 ± 2e-05
IHAKRVTIMPKDI [H3 112-124 I H A K R V T I M P Kac D I],peptide microarray binding signal,"[1]; peptide region: H3 112-124, peptide modifications: H3K122ac, binder concentration: 50 nM",0.002508 ± 1.9e-05
same,peptide microarray binding signal,"[1]; peptide region: H3 112-124, peptide modifications: H3K122ac, binder concentration: 500 nM",0.00729 ± 0.0012
same,peptide microarray binding signal,"[2]; peptide region: H3 112-124, peptide modifications: H3K122ac, binder concentration: 10 nM",0.00328 ± 0.00025
same,peptide microarray binding signal,"[2]; peptide region: H3 112-124, peptide modifications: H3K122ac, binder concentration: 100 nM",0.00475 ± 0.0007
same,peptide microarray binding signal,[3]; [13],0.00113 ± 0.00025
same,peptide microarray binding signal,[3]; [14],0.00137 ± 0.00013
same,peptide microarray binding signal,[4]; [13],0.000483 ± 2.4e-05
same,peptide microarray binding signal,[4]; [14],0.000692 ± 7.3e-06
IHAKRVTIMPKDI [H3 112-124 I H A K R V T I M P Kme D I],peptide microarray binding signal,"[1]; peptide region: H3 112-124, peptide modifications: H3K122me1, binder concentration: 50 nM",0.00429 ± 0.00037
same,peptide microarray binding signal,"[1]; peptide region: H3 112-124, peptide modifications: H3K122me1, binder concentration: 500 nM",0.0122 ± 0.0011
same,peptide microarray binding signal,"[2]; peptide region: H3 112-124, peptide modifications: H3K122me1, binder concentration: 10 nM",0.0077 ± 0.0008
same,peptide microarray binding signal,"[2]; peptide region: H3 112-124, peptide modifications: H3K122me1, binder concentration: 100 nM",0.00602 ± 0.00041
same,peptide microarray binding signal,[3]; [15],0.00168 ± 0.00019
same,peptide microarray binding signal,[3]; [16],0.00348 ± 0.0013
same,peptide microarray binding signal,[4]; [15],0.00251 ± 0.00011
same,peptide microarray binding signal,[4]; [16],0.00144 ± 5.1e-05
SGRGKGGKGLGKG [H4 1-13 S G R G K G G K G L G K G],peptide microarray binding signal,"[1]; peptide region: H4 1-13, binder concentration: 50 nM",0.00834 ± 0.00028
same,peptide microarray binding signal,"[1]; peptide region: H4 1-13, binder concentration: 500 nM",0.018 ± 0.0011
same,peptide microarray binding signal,"[2]; peptide region: H4 1-13, binder concentration: 10 nM",0.0037 ± 0.00019
same,peptide microarray binding signal,"[2]; peptide region: H4 1-13, binder concentration: 100 nM",0.00928 ± 0.00099
same,peptide microarray binding signal,[3]; [17],0.000189 ± 2e-06
same,peptide microarray binding signal,[3]; [18],0.00417 ± 0.00056
same,peptide microarray binding signal,[4]; [17],0.00211 ± 0.00074
same,peptide microarray binding signal,[4]; [18],0.00306 ± 0.00014
SGRGKGGKGLGKG [H4 1-13 S G R G Kac G G Kac G L G K G],peptide microarray binding signal,"[1]; peptide region: H4 1-13, peptide modifications: H4K5ac H4K8ac, binder concentration: 50 nM",0.00737 ± 0.00034
same,peptide microarray binding signal,"[1]; peptide region: H4 1-13, peptide modifications: H4K5ac H4K8ac, binder concentration: 500 nM",0.0151 ± 0.00043
same,peptide microarray binding signal,"[2]; peptide region: H4 1-13, peptide modifications: H4K5ac H4K8ac, binder concentration: 10 nM",0.00746 ± 6.7e-05
same,peptide microarray binding signal,"[2]; peptide region: H4 1-13, peptide modifications: H4K5ac H4K8ac, binder concentration: 100 nM",0.0206 ± 0.0023
same,peptide microarray binding signal,[3]; [19],0.00177 ± 8.8e-05
same,peptide microarray binding signal,[3]; [20],0.00285 ± 8.8e-05
same,peptide microarray binding signal,[4]; [19],0.00068 ± 7.5e-05
same,peptide microarray binding signal,[4]; [20],0.00156 ± 5.5e-05
SGRGKGGKGLGKG [H4 1-13 S G R G Kac G G K G L G Kac G],peptide microarray binding signal,"[1]; peptide region: H4 1-13, peptide modifications: H4K5ac H4K12ac, binder concentration: 50 nM",0.00552 ± 0.00053
same,peptide microarray binding signal,"[1]; peptide region: H4 1-13, peptide modifications: H4K5ac H4K12ac, binder concentration: 500 nM",0.0164 ± 0.0029
same,peptide microarray binding signal,"[2]; peptide region: H4 1-13, peptide modifications: H4K5ac H4K12ac, binder concentration: 10 nM",0.00352 ± 0.00063
same,peptide microarray binding signal,"[2]; peptide region: H4 1-13, peptide modifications: H4K5ac H4K12ac, binder concentration: 100 nM",0.00822 ± 0.0021
same,peptide microarray binding signal,[3]; [21],0.000547 ± 0.00012
same,peptide microarray binding signal,[3]; [22],0.00217 ± 0.00014
same,peptide microarray binding signal,[4]; [21],0.00131 ± 0.00038
same,peptide microarray binding signal,[4]; [22],0.00196 ± 8e-05
SGRGKGGKGLGKG [H4 1-13 S G Rme2a G K G G K G L G K G],peptide microarray binding signal,"[1]; peptide region: H4 1-13, peptide modifications: H4R3me2a, binder concentration: 50 nM",0.0021 ± 9.6e-06
same,peptide microarray binding signal,"[1]; peptide region: H4 1-13, peptide modifications: H4R3me2a, binder concentration: 500 nM",0.00305 ± 6.3e-05
same,peptide microarray binding signal,"[2]; peptide region: H4 1-13, peptide modifications: H4R3me2a, binder concentration: 10 nM",0.00269 ± 4e-05
same,peptide microarray binding signal,"[2]; peptide region: H4 1-13, peptide modifications: H4R3me2a, binder concentration: 100 nM",0.00404 ± 9.1e-05
same,peptide microarray binding signal,[3]; [23],0.000227 ± 4.2e-06
same,peptide microarray binding signal,[3]; [24],0.000856 ± 2.3e-05
same,peptide microarray binding signal,[4]; [23],1.51e-05 ± 1.7e-07
same,peptide microarray binding signal,[4]; [24],0.000577 ± 1.2e-05
